Our source for the Potency, outcome and activity, negative = inhibition values is PubChem BioAssay (NCATS).

Values without a mark were called inactive. Records with an inconclusive call do not appear. A call without a number means that no potency is given here. Active and inactive are the calls of the source. Calls follow the shape of the dose curve; as a rule, active = well fitted curve in the direction sought with a large enough effect; inconclusive = small, poorly fitted or top-dose-only effect, or another doubt; inactive = no such curve, though single readings can be large; an effect the other way counts as inactive or inconclusive.

System in one experiment: not listed separately
Description: Primary fluorescence-based thiol-reactive (MSTI) qHTS assay for identification of artifact compounds. (AID 1845221).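 Also: thiol-reactive compounds lower the probe fluorescence signal; nearly all actives have a fitted effect of over 65% in size.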 The conditions noted are these: MSTI thiol-reactivity probe, 1 h; series mostly up to 53.8 µM. The procedure, abridged:
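qHTS titration of compound; 4 uM MSTI, PBS pH 7.4, 2% DMSO; 1 h RT, dark; fluorescence 525/598 nm; normalized to Acetyl-MSTI and MSTI; 4-parameter Hill fit.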
For the molecule `CCN1C[C@]2(COC(=O)c3ccccc3N3C(=O)C[C@H](C)C3=O)CC[C@H](OC)[C@@]34[C@@H]5C[C@H]6[C@H](OC)[C@@H]5[C@](O)(C[C@@H]6OC)[C@](O)([C@@H](OC)[C@H]23)[C@@H]14`, the Potency result is “inactive”. In the case of `CN1CCCC1CCOC(c1cc2nccc(C(=O)O)c2[nH]1)c1ccccc1Cl` (stereo not drawn), the Potency result is “inactive”. In the case of `CC(N)Cc1c[nH]c2ccccc12` (stereo not drawn), the Potency entry is “inactive”.

As for `CCN1C[C@]2(COC)[C@H](O)C[C@H](OC)[C@]34[C@@H]5C[C@]6(O)[C@H](OC(=O)c7ccccc7)[C@@H]5[C@@](O)([C@H]([C@H](OC)[C@H]23)[C@@H]14)[C@@H](O)[C@@H]6OC`, the Potency result was “inactive”. As for `Clc1ccc(OCC2=NCCN2)cc1Cl`, the Potency entry was “inactive”. Same read-out and setting: under `CC(=O)OC1CC(O)C(C)(C)C2CC(OC(C)=O)C3(C)C(CCC4(C)C(c5ccoc5)C(=O)C5OC543)C12C` (stereo not drawn) stands “inactive”; under `CN(C)CCc1c[nH]c2ccc(CN3CCN(C)S3(=O)=O)cc12`, “inactive”. On to `COc1cc2c(cc1OC)[C@@]13CCN4CC5=CCO[C@H]6CC(=O)N2[C@H]1[C@H]6[C@H]5C[C@H]43`, for which the Potency result is “inactive”.

Turning to `C[C@H]1C(=O)O[C@H]2[C@H](O)[C@]34C5OC(=O)[C@]3(O[C@@H]3OC(=O)[C@H](O)C34[C@H](C(C)(C)C)[C@H]5O)C12O` (stereo partly drawn), the Potency result was “inactive”. Consider `C[C@]12CC[C@@H](O)C[C@H]1CC[C@@H]1[C@@H]2CC[C@]2(C)C(=O)CC[C@@H]12`, for which the Potency result is “inactive”.

The subject of a further experiment is Nanoluciferase (engineered Oplophorus gracilirostris luciferase). Description: Primary Nanoluciferase (NLuc) qHTS assay for identification of artifact compounds. (AID 1845222). The conditions noted are these: NLuc-conditioned medium, Nano-Glo luminescence, 5 min; series mostly up to 54.1 µM. The procedure, abridged: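 Diluted conditioned medium from NLuc-expressing S16 cells treated with compounds for 15 min at room temperature, then Nano-Glo substrate added; luminescence read after 5 min. Percent inhibition versus no-enzyme and DMSO controls fitted to 4-parameter Hill equation.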
Consider `O=C(O)c1ccnc2cc(C(OCCN3CCCCC3)c3ccccc3Cl)[nH]c12` (stereo not drawn), for which the outcome was inactive. Still for that read-out and setting: the same measure for `CCC(C)(C#N)O[C@@H]1O[C@H](CO)[C@@H](O)[C@H](O)[C@H]1O` (stereo partly drawn): “inactive”.

Turning to `COc1cc(CCNCc2ccccc2O)c(OC)cc1C#N`, the result was inactive. `C=C(CO)C(=O)O[C@H]1C/C(C)=C/CC/C(CO)=C/[C@H]2OC(=O)C(=C)[C@H]12`: the outcome was inactive. As for `CN1C(=O)N(c2ccc(C#N)c(C(F)(F)F)c2)C(=O)[C@]1(CO)c1ccccc1`, the result was inactive. Take `C[C@@](O)(COc1ccc(C#N)cc1)C(=O)Nc1ccc(C#N)c(C(F)(F)F)c1`: the call was inactive. Take `COC(=O)C12C(=O)C(C)(O)C(=O)C1(C)C(C)=CC1C34CCC(OC3=O)C(C)(CO)C4CCC12C` (stereo not drawn): the molecule was classed as inactive. Consider `CC12CCC3C(CCC4(O)CC(O)CCC34C=O)C1(O)CCC2C1=CC(=O)OC1` (stereo not drawn), for which the outcome was inactive.

For the molecule `COC1CC(OC2CCC3(C=O)C(CCC4C3CCC3(C)C(C5=CC(=O)OC5)CCC43O)C2)OC(C)C1OC1OC(CO)C(O)C(O)C1O` (stereo not drawn), the molecule was called inactive. Take `OCCCCC#Cc1cncc(OC[C@@H]2CCN2)c1`: the result was inactive. On the same count and under the same terms, under `COC(=O)C1(C)CCC(O)C2(C)c3c(O)cc(C(C)C)cc3C(O)C(OC(C)=O)C12` (stereo not drawn) stands “inactive”. For the molecule `COC1CC(OC2CCC3(C)C(=CCC4C3CCC3(C)C(C(C)OC5OC(COC6OC(CO)C(O)C(O)C6O)C(O)C(O)C5O)CCC43O)C2)OC(C)C1OC1OC(C)C(O)C(OC)C1O` (stereo not drawn), the activity, negative = inhibition was 2.42% [at 11.6 µM]. In the case of `CC1=C2C[C@H]3[C@@H](CC=C4C[C@@H](O)CC[C@@]43C)[C@@H]2CC[C@]12O[C@@H]1C[C@H](C)CN[C@H]1[C@H]2C`, the call was inactive. Consider `CO[C@@H]1[C@H](O)[C@@H](O[C@@H]2C[C@H]3CC[C@@H]4C(CC[C@]5(C)[C@@H](C6=CC(=O)OC6)CC[C@]45O)[C@@]3(C)[C@H](O)C2)O[C@H](C)[C@@H]1O[C@@H]1O[C@H](CO)[C@@H](O)[C@H](O)[C@H]1O` (stereo partly drawn), for which the molecule was called inactive.

For the molecule `N#C[C@@H](O[C@@H]1O[C@H](CO[C@@H]2O[C@H](CO)[C@@H](O)[C@H](O)[C@H]2O)[C@@H](O)[C@H](O)[C@H]1O)c1ccccc1`, the molecule was classed as inactive.

For `CO[C@H]1[C@H](O)[C@H](O[C@H]2CC[C@]3(C)C4CC[C@]5(C)[C@H](C6=CC(=O)OC6)CC[C@]5(O)C4CC[C@@H]3C2)O[C@@H](C)[C@@H]1O` (stereo partly drawn), the call was inactive. The same measure, in the same setting: the same measure for `COC1CC(O[C@H]2CC[C@]3(C=O)C4CC[C@]5(C)[C@@H](C6=CC(=O)OC6)CC[C@]5(O)[C@@H]4CC[C@]3(O)C2)OC(C)C1O[C@@H]1O[C@H](CO)[C@@H](O)[C@H](O)[C@H]1O` (stereo partly drawn): “inactive”.

Consider `C=CC(C)(O)CC/C=C(\C)C(=O)O[C@H]1[C@H](O)[C@@H](CO)O[C@@H](OC(=O)[C@]23CCC(C)(C)CC2C2=CCC4[C@@]5(C)CC[C@H](O[C@@H]6O[C@H](CO[C@@H]7OC[C@H](O)[C@H](O)[C@H]7O[C@@H]7OC[C@@H](O)[C@H](O)[C@H]7O)[C@@H](O)[C@H](O)[C@H]6O)C(C)(C)C5CC[C@@]4(C)[C@]2(C)CC3)[C@@H]1OC1OC(C)C(O[C@@H]2OC[C@@H](O)[C@H](O[C@@H]3OC[C@@H](O)[C@H](O)[C@H]3O)[C@H]2O)C(O)C1O` (stereo partly drawn), for which the activity, negative = inhibition is 1.73% [at 11.6 µM].
